Results on 21 compounds are retold here after PubChem BioAssay (NCI).

The nature of assay [1]: NCI Yeast Anticancer Drug Screen. Data for the rad50 strain (AID 155).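 Also: 0% = growth of vehicle-only cultures of the same strain.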 Particulars: S. cerevisiae rad50 strain growth inhibition; at 50.0 µM; hits give high values. The method, boiled down:
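Relative growth inhibition (compound vs vehicle) was measured in yeast with a defined repair-gene alteration.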

The nature of assay [2]: NCI Yeast Anticancer Drug Screen. Data for the mec2-1 strain (AID 157). The settings on record: S. cerevisiae mec2-1 strain, at 50.0 µM, hits give high values. The essentials:
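Vehicle-treated cultures served as reference for growth inhibition of compound-exposed mec2-1 yeast.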

A short description of assay [3]: NCI Yeast Anticancer Drug Screen. Data for the sgs1 mgt1 strain (AID 161).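 Also: 0% = growth of cultures given vehicle only.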 The settings on record: S. cerevisiae sgs1 mgt1 strain, at 50.0 µM, hits give high values. The method, boiled down:
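Genetically altered yeast, compound exposure, growth inhibition relative to vehicle.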

Assay [4] can be described thus: NCI Yeast Anticancer Drug Screen. Data for the cln2 rad14 strain (AID 165).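 Also: 0% = growth equal to vehicle treated cultures.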 Particulars: S. cerevisiae cln2 rad14 strain, at 50.0 µM, hits give high values. The essentials: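 Each compound was tested on cln2 rad14 yeast. Inhibition of growth was calculated against vehicle-exposed controls.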
Assay [5] is described as follows: NCI Yeast Anticancer Drug Screen. Data for the bub3 strain (AID 167). The settings on record: S. cerevisiae bub3 mutant strain, at 50.0 µM, hits give high values. The method, boiled down: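 Screening used yeast with an engineered genetic alteration affecting cell cycle control. Compound-exposed cultures were compared with vehicle cultures, and reduced growth was taken as inhibition.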

A short description of assay [6]: NCI Yeast Anticancer Drug Screen. Data for the mlh1 rad18 strain (AID 175). The settings on record: S. cerevisiae mlh1 rad18 strain growth inhibition; at 50.0 µM; hits give high values. The method, boiled down:
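Vehicle-treated cultures served as the reference for growth inhibition in a yeast strain carrying DNA damage repair alterations exposed to each compound.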

Compounds without any hit were thinned out: in the full panel of roughly 79,000, 15% have a hit. Unmarked numbers belong to inactive results. Calls of active or inactive are those of the source. Rule as the data show it: active = growth inhibition above about 70%; inactive = the rest.

Take `CC1(C)CC(=O)C(C=O)C(=O)C1`: the growth inhibition was -6.85% in assay [1]; -13.7% in assay [2]; -38.3% in assay [3]; -2.3% in assay [4]; 3% in assay [5]; -22.9% in assay [6].
For the compound `CCNc1ncnc2sc(SCc3ccccc3)nc12`, the growth inhibition in assay [1] was -39.3%; in assay [2] it was -20.8%; in assay [3] it was -12.7%; in assay [4] it was -0.6%; in assay [5], -31.1%; in assay [6] it was -37.1%.
For the compound `CCCCSCc1nc2nc(Cl)c(Cl)nc2[nH]1`, the growth inhibition is -18.1% in assay [1]; -37.2% in assay [2]; -23.9% in assay [3]; 1.15% in assay [4]; -44.8% in assay [5]; -9.25% in assay [6].
Regarding `COc1ccc(Oc2nc(=O)n3ccccc3n2)cc1`, the growth inhibition in assay [1] was -13.4%; in assay [2], 0.65%; in assay [3], -14.6%; in assay [4] it was -12.6%; in assay [5], 9.45%; in assay [6] it was -20.7%.
Consider `CCOC(=O)NC(=S)Nc1nonc1-c1ccccc1`, for which the growth inhibition in assay [1] was 1.35%; in assay [2], 2%; in assay [3], 36%; in assay [4], -9.65%; in assay [5], 15.6%; in assay [6] it was 26.2%.
In the case of `O=C(CCCn1ccnc1[N+](=O)[O-])NCCn1cnc([N+](=O)[O-])c1`, the growth inhibition in assay [1] is 8.9%; in assay [2] it was 29.6%; in assay [3], 5.2%; in assay [4] it was 5.75%; in assay [5], -9.4%; in assay [6], 61%.
For `CC(O)C1CCCCN1` (stereo unspecified), the growth inhibition in assay [1] is 2.6%; in assay [2] it was -1.1%; in assay [3], -8.85%; in assay [4], 10.4%; in assay [5] it was 14.2%; in assay [6] it was -0.9%.
Regarding `C[N+](C)(C)CC(=O)N/N=C(/CC(=O)CC(C1=C(O)c2ccccc2OC1)c1ccccc1)C(=O)Nc1cccc(Cl)c1` (stereo unspecified), the growth inhibition in assay [1] was 58%; in assay [2], 39.5%; in assay [3], 27.7%; in assay [4], 34.4%; in assay [5], 28.4%; in assay [6] it was 5.5%.
For the compound `COc1ccc(C2(C)C=C(C)C=C(C)C2=O)cc1` (stereo unspecified), the growth inhibition is -5.1% in assay [1]; 2.9% in assay [2]; -12.2% in assay [3]; -15.9% in assay [4]; -9.65% in assay [5]; 7.75% in assay [6].
As for `CC(=O)C/C(C)=N\NC(=O)c1ccc([N+](=O)[O-])cc1`, the growth inhibition in assay [1] was -6.15%; in assay [2], -16.8%; in assay [3], 5.65%; in assay [4] it was 7.35%; in assay [5] it was 9.9%; in assay [6], 19.6%.
As for `CCN(CC)C(=O)COc1ccc(Cl)cc1C(C)C`, the growth inhibition is -17.9% in assay [1]; -16.8% in assay [2]; 1.35% in assay [3]; -2.45% in assay [4]; 14.9% in assay [5]; -31.4% in assay [6].
On to `CN(C)c1ccc(N=O)c(O)c1`, for which the growth inhibition was -3.35% in assay [1]; -6.45% in assay [2]; -63% in assay [3]; 13.6% in assay [4]; -15.8% in assay [5]; 3% in assay [6].
With `CCCCCCCCCCCC(=O)CCCCCCCCCCC`, the growth inhibition in assay [1] was 4%; in assay [2], 2.2%; in assay [3], 2.75%; in assay [4], -33.9%; in assay [5] it was -4.15%; in assay [6], -2.7%.
Take `CCCC[P+](CCCC)(CCCC)C(C(=O)OC)C(C(=O)OC)=C1SC(C(=O)OC)=C(C(=O)OC)S1` (stereo unspecified): the growth inhibition in assay [1] was -0.75%; in assay [2], 0.7%; in assay [3], 6.75%; in assay [4], 6.6%; in assay [5], 19.4%; in assay [6], -45.5%.
Turning to `CC1(C)CNC[C@](C)(OCCCO[C@@]2(C)CNCC(C)(C)NC2=O)C(=O)N1`, the growth inhibition in assay [1] is -11.4%; in assay [2], -33.5%; in assay [3], -21.2%; in assay [4] it was 25.6%; in assay [5], 3.95%; in assay [6] it was -9.45%.
Consider `CCCCCCCCN(CCCCCCCC)CC(O)c1ccc2c(c1)Sc1ccccc1O2` (stereo unspecified), for which the growth inhibition in assay [1] is 96.7% (active); in assay [2], 98.2% (active); in assay [3], 97.5% (active); in assay [4], 97.1% (active); in assay [5], 97.1% (active); in assay [6], 98% (active).
On to `N#CCCN(c1ccc(C=Nc2cccc([N+](=O)[O-])c2)cc1)S(=O)(=O)c1ccccc1`, for which the growth inhibition is 0.75% in assay [1]; 5.65% in assay [2]; 14.7% in assay [3]; 8.1% in assay [4]; -1% in assay [5]; 14.4% in assay [6].
Turning to `CCC(CC)=C(c1ccc(C)cc1)c1ccc(C)cc1`, the growth inhibition in assay [1] was -25.2%; in assay [2] it was -12.7%; in assay [3], -1.9%; in assay [4], -52.8%; in assay [5] it was 4.7%; in assay [6], -12.4%.
On to `O=S1(=O)CCC(Br)c2ccccc21` (stereo unspecified), for which the growth inhibition in assay [1] is -5%; in assay [2], -0.25%; in assay [3], 0.4%; in assay [4] it was -38.5%; in assay [5], 8.6%; in assay [6] it was -12.5%.
As for `CC1CN(C(=O)Nc2ccc([N+](=O)[O-])cc2)CC(C)O1` (stereo unspecified), the growth inhibition in assay [1] was -16.1%; in assay [2], -36.5%; in assay [3] it was 13.7%; in assay [4], 3.5%; in assay [5], -3.65%; in assay [6], 6.25%.
`Oc1c(Br)cc(Br)cc1/C=N/N=C/c1cc(Br)cc(Br)c1O`: the growth inhibition in assay [1] is -6.7%; in assay [2], -20%; in assay [3], -15.9%; in assay [4], 0.2%; in assay [5] it was -8.5%; in assay [6] it was 7.5%.
